Compounds with a hit are over-represented: about 4.7% of the library has one in this group of screens.
TRHR enhancer: TRH receptor (human) allosteric enhancement; TRHR cells, fluo-8 calcium fluorescence, EC20 TRH enhancement; enhancement, % at 2 µM; actives 0.66% (n = 360,000); in the data active means enhancement above about 30%; further: 0% is about no effect
Target sequence (P34981 whole entry, looked up): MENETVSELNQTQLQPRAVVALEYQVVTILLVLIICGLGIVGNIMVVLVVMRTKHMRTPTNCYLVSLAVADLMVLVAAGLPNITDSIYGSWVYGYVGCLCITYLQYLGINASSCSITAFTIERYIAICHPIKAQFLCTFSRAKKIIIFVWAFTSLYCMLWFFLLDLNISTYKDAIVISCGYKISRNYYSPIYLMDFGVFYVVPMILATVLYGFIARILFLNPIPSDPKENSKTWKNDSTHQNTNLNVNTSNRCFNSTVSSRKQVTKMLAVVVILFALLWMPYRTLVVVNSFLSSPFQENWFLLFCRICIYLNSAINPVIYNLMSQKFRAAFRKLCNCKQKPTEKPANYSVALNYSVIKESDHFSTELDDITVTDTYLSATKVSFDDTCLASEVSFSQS
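TRHR-expressing cells loaded with fluo-8 calcium dye were read kinetically (ex 480/em 530) during compound addition, then stimulated with an EC20 of TRH (10 nM final). Enhancement of the Gq-mediated intracellular calcium response was scored.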
D1 antagonist: human D1 dopamine receptor antagonism; P21728; HEK293 TREx D1 cells, calcium flux, dopamine EC80; active compounds read low; activity change, negative = inhibition, % at 10 µM; actives 3.2% (n = 360,000); AID 504652; in the data active means activity change below about -30%; further: on the % scale 0 is the no-effect control and ±100 the full control effect
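Cells carrying a force-coupled, tetracycline-inducible human D1 receptor report calcium flux. Each well gets a 10 s baseline, compound with 180 s monitoring, then an EC80 dopamine stimulus with a second 180 s kinetic read.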
D1 ag: agonists of human D1 dopamine receptor. activation, % at 2 µM. HEK293 T-REx D1 cells, calcium flux, agonist mode. P21728. actives 1% (n = 360,000); further: 0% is about no effect
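Inducible HEK293 T-REx D1 cells, force-coupled to calcium signalling, were plated at 4000 cells/well with tetracycline and held overnight at 30 C. After no-wash calcium dye loading, compound-evoked calcium rise over 180 s flagged agonists.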
D1 potentiator: human D1 dopamine receptor positive modulation | actives 0.036% (n = 360,000) | potentiation, % at 10 µM | P21728 | HEK293 TREx D1 cells, calcium flux, dopamine EC20 potentiation; in the data active means potentiation above about 30%; further: 0% is about no effect
TRHR agonist: agonists of human TRH receptor. AID 493084. TRHR cells, calcium flux fluo-8, FDSS agonist mode. activation, % at 2 µM. actives 0.18% (n = 360,000). P34981; further: 0% is about no effect
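In this calcium-flux screen, cells bearing human TRHR are dye-loaded with fluo-8, baselined for 10 cycles, then exposed to library compounds; positive kinetic calcium responses during the agonist phase mark hits, with TRH as control.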
Active calls of the source: *; · = not tested or not shown; ! = a repeat was not active. Unless noted, no stated cut-off is given here; in the data, active means activation above about 30%; inactive means the rest.

SMILES | TRHR enhancer | D1 antagonist | D1 ag | D1 potentiator | TRHR agonist
Cc1cccc(N2CCN(C(c3ccncc3)c3nnnn3C(C)(C)C)CC2)c1C (stereo not given) | 3 | -40* | 0 | -8 | 0
Cc1cc(C)n(CCNC(=O)c2cc(COc3c(F)cccc3F)on2)n1 | -2 | 9 | 4 | 5 | 0
CC(C)C(C(=O)Nc1ccncc1)c1ccc(Cl)cc1 (stereo not given) | -3 | -7 | 51* | 0 | 8
COc1ccc(CCNC(=O)CCn2c(=O)c3ccccc3n(Cc3ccccc3F)c2=O)cc1OC | 2 | -1 | 0 | 1 | -1
CC(Sc1nnnn1C)C(=O)Nc1ccccc1 (stereo not given) | -1 | -11 | 2 | 0 | 0
Oc1ccc(Br)cc1C1C=C(c2ccc3c(c2)OCO3)NC(c2c(F)cccc2Cl)N1 (stereo not given) | -2 | -56* | 19 | -4 | 1
CCOC(=O)NN1C(=O)c2ccccc2NC1c1ccccn1 (stereo not given) | -3 | -30* | 3 | -3 | 0
CCOC(=O)CCN(c1ccccc1)S(=O)(=O)c1cc(-c2cc(C)no2)ccc1C | 0 | -6 | 10 | -4 | 0
Cc1ccc(S(=O)(=O)N(C)C)cc1NC(=O)COC(=O)CCC1CCCCC1 | 1 | -39* | 5 | -4 | 0
CC(C)(C)n1nnnc1C(c1ccncc1)N1CCN(C2CCCCC2)CC1 (stereo not given) | -8 | -18 | 4 | -4 | 0
N/C(=N\OC(=O)COc1ccccc1Cl)c1ccccn1 | 1 | -14 | 3 | 0 | 0
O=C(NCc1cccc(F)c1F)C1CCC(=O)N(C2CC2)C1 (stereo not given) | 1 | 6 | 2 | -10 | 1
Cc1ccsc1CN(C(=O)c1ccc(OCC(C)C)cc1)C1CCS(=O)(=O)C1 (stereo not given) | 1 | 6 | 4 | 2 | 0
COc1ccccc1CN(CC(=O)NCc1ccc2c(c1)OCO2)C(=O)c1csnn1 | -8 | -2 | -2 | 4 | 0
O=C(O)CC1S/C(=N/N=C/C=C/c2ccccc2)NC1=O (stereo not given) | 0 | 19 | 1 | 0 | 0
COC(=O)C1=CNC=C(C(=O)OC)C1c1ccc(C(=O)OC)cc1 | 1 | -6 | 38* | -4 | 9
Cn1c(=O)[nH]c(=O)c2c1nc(CN1CCN(c3cccc(Cl)c3)CC1)n2CCCc1ccccc1 | -15 | -31* | 2 | -8 | -1
COc1ccc(C)cc1NC(=O)COC(=O)c1ccc(OCc2ccc(Cl)cc2Cl)c(OC)c1 | -10 | -50* | 1 | -3 | 0
Cc1ccc(SCc2ccc(C(=O)Nc3cccc([N+](=O)[O-])c3)cc2)cc1 | -1 | -51* | 6 | -3 | 1
COc1ccccc1-c1nnc(C2CCN(C(=O)c3cccc(C)c3)CC2)o1 | -5 | -2 | -2 | 0 | -2
Nc1c(C(=O)CSc2nccn2-c2cccc(F)c2)c(=O)[nH]c(=O)n1C1CC1 | -5 | -31* | 3 | -3 | 0
COc1cccc(C(=O)Nc2nnc(S(=O)(=O)N3CCCc4ccccc43)s2)c1 | -2 | 1 | 0 | 0 | 0
Cc1nc(CS(=O)(=O)c2ccc(Cl)cc2)sc1C(=O)O | 5 | 4 | 1 | 3 | 0
Cn1c(=O)c2c(nc(NCCO)n2CCc2ccccc2)n(C)c1=O | -2 | -79* | 2 | -6 | 0
NNC(=O)c1ccc(Cn2cc(Cl)cn2)cc1 | -3 | -15 | 2 | -4 | 0
SMILES | TRHR enhancer | D1 antagonist | D1 ag | D1 potentiator | TRHR agonist
COc1ccccc1CNC(=O)C1CCN(S(=O)(=O)c2c(C)noc2/C=C/c2c(C)cc(C)cc2C)CC1 | 7 | 6 | 8 | -1 | 1
O=C(Cn1cc2c(n1)CCCC2)NCCCN1CCN(c2ccccc2F)CC1 | 2 | -35* | 0 | -8 | 0
COc1cc2c(c(OC)c1OC)-c1c(cc3c(c1O)OCO3)C[C@@H](C)[C@@H](C)C2 | -8 | -15 | 5 | 2 | 0
Cc1c(CCC(=O)NCCc2ccccc2F)c(=O)oc2cc(O)ccc12 | 4 | 4 | -1 | -1 | 0
Cc1ccc(CNS(=O)(=O)c2ccc3c(c2)OCCO3)cc1 | -7 | -6 | 10 | -6 | 0
CCc1cccc(NC(=O)CN2CCCN(Cc3cccc(C)c3)S2(=O)=O)c1 | 4 | -1 | 5 | 1 | -1
O=C1C=C(c2ccc(OC(F)(F)F)cc2)C[C@@H](c2ccc(Cl)cc2)C1 | -4 | -8 | 8 | 0 | 1
COCCNC(=O)C1CCN(C(=O)c2cc3sccc3n2Cc2ccc(Cl)cc2)CC1 | -4 | -24 | 15 | -5 | 2
Cc1oc(-c2ccc(C(=O)Nc3cc(F)ccc3F)cc2)nc1COc1ccccc1 | -4 | 8 | 0 | 1 | 0
COc1ccccc1C(=O)COC(=O)C(CCSC)NC(=O)COc1ccccc1 (stereo not given) | 30* | 9 | 4 | -4 | 0
CC(NC(=O)c1ccco1)C(=O)N1CCN(c2ccccc2)CC1 (stereo not given) | -3 | -29 | 0 | -2 | 1
CCOC(=O)c1c(NC(=O)CSc2nc3ccc(C)cc3[nH]2)sc2c1CC(C)(C)NC2(C)C | 0 | 11 | 48* | 1 | 2
Cc1cc(Nc2ccccc2)nc(-c2ccccc2O)n1 | 6 | -45* | 4 | -3 | 0
CCCn1c(Oc2ccccc2)nc2c1c(=O)n(C)c(=O)n2C | 8 | -39* | -1 | -4 | 0
COc1cc(C)c(C(C)C)cc1S(=O)(=O)N1CCN(C)CC1 | -6 | -46* | 1 | -9 | 0
Cc1ccc(OCC(=O)Nc2c(C)nn(-c3ccccc3)c2C)c(Br)c1 | -3 | -37* | 15 | -4 | 0
CN1CCN(CC#CC(C)(O)C2CC3C=CC2C3)CC1 (stereo not given) | 4 | -74* | 4 | -1 | 0
CC(C)C(=O)Nc1ccc(Sc2ccc(F)cc2)cc1 | -3 | -50* | 11 | -10 | 1
COC(=O)c1ccc(COC(=O)CCc2nc(-c3ccccc3)c(-c3ccccc3)o2)cc1 | 0 | -15 | 30* | -10 | 1
Cc1cccc(N2CCN(C(=S)Nc3ccc4nc(N5CCN(C)CC5)cc(C)c4c3)CC2C)c1 (stereo not given) | -1 | -73* | 3 | -6 | 1
COc1cc(/C=C/C(=O)c2ccc([N+](=O)[O-])o2)ccc1O | 0 | 1 | 0 | 3 | 0
COc1ccc(NC(=O)Cn2c(=O)n(CCCC(=O)NCCc3ccc(C)cc3)c(=O)c3ccccc32)cc1Cl | -3 | 11 | 1 | -1 | 0
COc1ccc(C2C(C(=O)c3ccccc3)N3c4ccccc4C=CC3C2[N+](=O)[O-])cc1 (stereo not given) | 16 | -6 | 41* | -3 | 15
CCN(CC)S(=O)(=O)c1cccc(S(=O)(=O)N2CCCCC2)c1 | -8 | -33* | 3 | -6 | 0
Cc1ccc(CN(Cc2ccccc2)C(=S)NCC(=O)NCc2cccnc2)o1 | 1 | -48* | 0 | -3 | 0

Assay outcomes as filed in PubChem.
